PubChem BioAssay (NCATS)
“And” between values parts separate entries of the source, which are not always exact repeats. Equal values may be shown once. Results filed as inconclusive are left out. A call without a number means that no potency is given here. Some compounds were tested as several samples or in several runs, with calls that do not always agree. The source made the active and inactive calls. Unless noted, calls follow the shape of the dose curve; as a rule, active = well fitted curve in the direction sought with a large enough effect; inconclusive = small, poorly fitted or top-dose-only effect, or another doubt; inactive = no such curve, though single readings can be large; an effect the other way counts as inactive or inconclusive.

Tests used:
[1] = P-glycoprotein substrates identified in KB-8-5-11 adenocarcinoma cell line, qHTS therapeutic library screen (AID 1346987); also: nearly all actives have a fitted effect of over 65% in size; also: potency is read from the fitted curve at half-maximal effect
Outline: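 Compounds are pinned in dose-response onto KB-8-5-11 cells (500 cells/well, colchicine-free medium) and left 72 h at 37 degree C. CellTiter-Glo luminescence then yields AC50 values.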

[2] = NS1 protein of Zika virus - qHTS assay to identify small molecule inhibitors in human HEK 293 cells (AID 1347053); also: nearly all actives have a fitted effect of over 55% in size; also: potency is read from the fitted curve at half-maximal effect
Outline: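 Read-out is a two-antibody TR-FRET for ZIKV NS1, normalized between uninfected cells and infected cells. Compound added 1 h before MR766 infection at MOI 0.5; human HEK 293 cells incubated 24 h, 37 C.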

[3] = qHTS of pediatric cancer cell lines to identify multiple opportunities for drug repurposing: Primary screen for TC32 cells (AID 1347089); also: nearly all actives have a fitted effect of over 60% in size; also: potency is read from the fitted curve at half-maximal effect
Outline: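 Luminescent CellTiter-Glo read-out of metabolically active TC32 cells after 48 h compound exposure. Primary: MIPE 11-point, 0.78 nM–46 µM; NPC 8-point, 0.59 nM–46 µM. Confirmatory: 11-point dilutions.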

[4] = qHTS of pediatric cancer cell lines to identify multiple opportunities for drug repurposing: Primary screen for DAOY cells (AID 1347090); also: nearly all actives have a fitted effect of over 55% in size; also: potency is read from the fitted curve at half-maximal effect
Outline: (§1)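 Eight- or eleven-point concentration series, 48 h treatment at 37 degrees C in growth media; readout CellTiter-Glo luminescence. Potency and efficacy were taken from the concentration-response curves.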

[5] = qHTS of pediatric cancer cell lines to identify multiple opportunities for drug repurposing: Primary screen for SJ-GBM2 cells (AID 1347091); also: potency is read from the fitted curve at half-maximal effect
Outline: as §1

[6] = qHTS of pediatric cancer cell lines to identify multiple opportunities for drug repurposing: Primary screen for A673 cells (AID 1347092); also: nearly all actives have a fitted effect of over 45% in size; also: potency is read from the fitted curve at half-maximal effect
Outline: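 A673 cells (500-1,000 cells/well in growth media) were pre-incubated 5 h at 37 degrees C, then exposed to compounds for 48 h. Viability was read as CellTiter-Glo luminescence; concentration-response curves came directly from the primary screen.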

[7] = qHTS of pediatric cancer cell lines to identify multiple opportunities for drug repurposing: Primary screen for SK-N-MC cells (AID 1347093); also: potency is read from the fitted curve at half-maximal effect
Outline: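 Metabolically active cells were quantified by ATP-dependent luminescence (CellTiter-Glo, 15 min at room temperature) following 48 h treatment. Cells had been plated at 500-1,000 per well and settled for 5 h beforehand.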

[8] = qHTS of pediatric cancer cell lines to identify multiple opportunities for drug repurposing: Primary screen for BT-37 cells (AID 1347094); also: potency is read from the fitted curve at half-maximal effect
Outline: (§2)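 Quantitative HTS format: each compound titrated (MIPE 11 points from 0.78 nM, NPC 8 points from 0.59 nM) onto cells plated 5 hours earlier. After 48 h at 37 degrees C, CellTiter-Glo luminescence was recorded.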

[9] = qHTS of pediatric cancer cell lines to identify multiple opportunities for drug repurposing: Primary screen for U-2 OS cells (AID 1347096); also: nearly all actives have a fitted effect of over 50% in size; also: potency is read from the fitted curve at half-maximal effect
Outline: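 Cells (500-1,000/well) in growth media were settled 5 h at 37 degrees C, then given compounds for 48 h. Viability was read as CellTiter-Glo luminescence. Primary runs used MIPE at 11 points (0.78 nM-46 µM) and NPC at 8 points (0.59 nM-46 µM); follow-ups used 11 points.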

[10] = qHTS of pediatric cancer cell lines to identify multiple opportunities for drug repurposing: Primary screen for Saos-2 cells (AID 1347097); also: nearly all actives have a fitted effect of over 40% in size; also: potency is read from the fitted curve at half-maximal effect
Outline: as §2

[11] = qHTS of pediatric cancer cell lines to identify multiple opportunities for drug repurposing: Primary screen for SK-N-SH cells (AID 1347098); also: nearly all actives have a fitted effect of over 65% in size; also: potency is read from the fitted curve at half-maximal effect
Outline: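 Cells (500-1,000/well) rested 5 h, then received compounds for 48 h; metabolically active cells were measured by CellTiter-Glo luminescence. Final concentrations spanned up to 46 µM (MIPE, 11-point) or 0.59 nM-46 µM (NPC, 8-point) in primary screens, 11-point in follow-ups.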

[12] = Natriuretic polypeptide receptor (hNpr1) antagonism - Pilot counterscreen GloSensor control cell line (AID 1347045; calls by dose curve; also: series mostly up to about 38 µM)
Outline: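 Control counterscreen: luciferase cGMP-biosensor HEK293 cells (no Npr1) received compound for 30 min at room temperature after GloSensor substrate loading. Luminescence was measured before and 20 min after soluble guanylyl cyclase activation by 50 uM nitroprusside.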

[13] = target: Atrial natriuretic peptide receptor 1 (Homo sapiens) (UniProt P16066); experiment: Natriuretic polypeptide receptor (hNpr1) antagonism - Pilot screen (AID 1347049; calls by dose curve;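 also: HEK293 cells with hNpr1 and GloSensor cGMP luciferase stimulated by 0.1 nM hNppA; agonist-evoked cGMP luminescence read 20 min after hNppA addition; series mostly up to about 58 µM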)
Outline: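 Cells expressing receptor plus cGMP biosensor are seeded and incubated overnight at 37C, then loaded with GloSensor reagent (2% final) at room temperature for 2 h. Library compounds go on for 30 min. A pre-read precedes agonist (hNppA, 0.1 nM final) and a 20-min readout.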

[14] = target: Atrial natriuretic peptide receptor 2 (Homo sapiens) (UniProt P20594); experiment: Natriuretic polypeptide receptor (hNpr2) antagonism - Pilot subtype selectivity assay (AID 1347050; calls by dose curve)
Outline: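 Read-out: GloSensor luminescence (CCD imager), baseline vs post-stimulation. HEK293 cells expressing hNpr2; compounds pre-incubated 30-50 min at ambient temperature; hNppC 1 nM final, 20 min.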

[15] = target: T1, Tyrosine-protein phosphatase non-receptor type substrate 1 (Homo sapiens) + Leukocyte surface antigen CD47 (Homo sapiens) (UniProt P78324+Q08722); experiment: CD47-SIRPalpha protein protein interaction - LANCE assay qHTS validation (AID 1347057; active = well fitted curve in the direction sought with a large enough effect in the signal ratio, with a control signal flat, not every such curve was filed as active; the % refers to the signal ratio; also: series mostly up to about 38 µM)
Outline: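 Inhibition of soluble CD47/SIRPalpha ectodomain association by titrated compounds, measured as 665/615 nm time-resolved FRET ratio after sequential 30 min room-temperature incubations.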

[16] = target: T1, Tyrosine-protein phosphatase non-receptor type substrate 1 (Homo sapiens) + Leukocyte surface antigen CD47 (Homo sapiens); experiment: CD47-SIRPalpha protein protein interaction - HTRF assay qHTS validation (AID 1347058; active = well fitted curve in the direction sought with a large enough effect in the signal ratio, not every such curve was filed as active; the % refers to the signal ratio; also: series mostly up to about 38 µM)
Outline: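 Soluble extracellular domains (6His-CD47, Avi-tag-biotinylated SIRPalpha) in PBS pH 7.4 with 0.05% IGEPAL CA-630. Compounds were preincubated 30 min at RT with CD47 and anti-His-Eu, then SIRPalpha and SAV-XL665 were added. TR-FRET 665/615 ratio.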

[17] = target: T1, Tyrosine-protein phosphatase non-receptor type substrate 1 (Homo sapiens) + Leukocyte surface antigen CD47 (Homo sapiens); experiment: CD47-SIRPalpha protein protein interaction - Alpha assay qHTS validation (AID 1347059);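 also: bead proximity luminescence from CD47 binding SIRPalpha after compound preincubation with SIRPalpha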
Outline: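 In PBS (pH 7.4) with 0.05% IGEPAL CA-630, compound is preincubated with biotin-Avi-SIRPalpha ectodomain before His-CD47 ectodomain and affinity beads are added. Light-protected room-temperature incubations; AlphaScreen readout.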

[18] = target: Parathyroid hormone/parathyroid hormone-related peptide receptor (Homo sapiens) (UniProt Q03431); experiment: qHTS for PTHR1 Agonists: Optimization Screen against the NCGC LOPAC library (AID 1347079);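 also: GloSensor cAMP luminescence in HEK-293 GP2 cells expressing human PTHR1 with IBMX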
Outline: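 HEK-293 GP2 cells, PTHR1 + GloSensor cAMP; 3000 cells/well, o/n. Luciferin + IBMX 0.5mM each (stock), 1 hr 37C. Cpd titration, 1 hr 37C. Lum after 15 min RT. Ctrl M-PTH(1-15) top 10uM.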

[19] = qHTS of pediatric cancer cell lines to identify multiple opportunities for drug repurposing: Primary screen for NB-EBc1 cells (AID 1347095); also: potency is read from the fitted curve at half-maximal effect
Outline: as §2

T1 sequence (P78324 whole entry, looked up, the tested form may be a part): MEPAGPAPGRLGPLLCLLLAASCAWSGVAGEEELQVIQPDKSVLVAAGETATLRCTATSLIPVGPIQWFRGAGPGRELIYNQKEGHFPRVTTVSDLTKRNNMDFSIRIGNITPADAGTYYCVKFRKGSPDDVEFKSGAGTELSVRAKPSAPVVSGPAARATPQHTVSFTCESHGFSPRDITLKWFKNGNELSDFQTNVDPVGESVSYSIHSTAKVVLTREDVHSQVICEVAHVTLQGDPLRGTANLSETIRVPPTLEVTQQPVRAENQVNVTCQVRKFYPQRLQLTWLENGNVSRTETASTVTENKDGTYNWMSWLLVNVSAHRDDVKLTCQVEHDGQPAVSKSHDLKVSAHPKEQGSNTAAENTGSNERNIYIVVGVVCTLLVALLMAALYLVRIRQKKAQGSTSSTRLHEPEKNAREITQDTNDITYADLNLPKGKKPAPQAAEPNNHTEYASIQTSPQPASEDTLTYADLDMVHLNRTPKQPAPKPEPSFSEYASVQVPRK
T1 sequence (Q08722 whole entry, looked up, the tested form may be a part): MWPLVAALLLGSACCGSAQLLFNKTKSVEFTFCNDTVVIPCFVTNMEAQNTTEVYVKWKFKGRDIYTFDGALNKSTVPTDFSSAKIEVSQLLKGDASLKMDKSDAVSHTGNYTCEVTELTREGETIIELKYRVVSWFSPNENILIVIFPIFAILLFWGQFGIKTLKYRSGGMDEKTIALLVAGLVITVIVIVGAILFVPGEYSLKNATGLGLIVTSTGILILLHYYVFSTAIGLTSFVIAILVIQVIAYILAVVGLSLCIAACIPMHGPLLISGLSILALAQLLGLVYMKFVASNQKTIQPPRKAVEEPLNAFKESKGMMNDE
Sequence of Atrial natriuretic peptide receptor 1 (Homo sapiens) (P16066 whole entry, looked up): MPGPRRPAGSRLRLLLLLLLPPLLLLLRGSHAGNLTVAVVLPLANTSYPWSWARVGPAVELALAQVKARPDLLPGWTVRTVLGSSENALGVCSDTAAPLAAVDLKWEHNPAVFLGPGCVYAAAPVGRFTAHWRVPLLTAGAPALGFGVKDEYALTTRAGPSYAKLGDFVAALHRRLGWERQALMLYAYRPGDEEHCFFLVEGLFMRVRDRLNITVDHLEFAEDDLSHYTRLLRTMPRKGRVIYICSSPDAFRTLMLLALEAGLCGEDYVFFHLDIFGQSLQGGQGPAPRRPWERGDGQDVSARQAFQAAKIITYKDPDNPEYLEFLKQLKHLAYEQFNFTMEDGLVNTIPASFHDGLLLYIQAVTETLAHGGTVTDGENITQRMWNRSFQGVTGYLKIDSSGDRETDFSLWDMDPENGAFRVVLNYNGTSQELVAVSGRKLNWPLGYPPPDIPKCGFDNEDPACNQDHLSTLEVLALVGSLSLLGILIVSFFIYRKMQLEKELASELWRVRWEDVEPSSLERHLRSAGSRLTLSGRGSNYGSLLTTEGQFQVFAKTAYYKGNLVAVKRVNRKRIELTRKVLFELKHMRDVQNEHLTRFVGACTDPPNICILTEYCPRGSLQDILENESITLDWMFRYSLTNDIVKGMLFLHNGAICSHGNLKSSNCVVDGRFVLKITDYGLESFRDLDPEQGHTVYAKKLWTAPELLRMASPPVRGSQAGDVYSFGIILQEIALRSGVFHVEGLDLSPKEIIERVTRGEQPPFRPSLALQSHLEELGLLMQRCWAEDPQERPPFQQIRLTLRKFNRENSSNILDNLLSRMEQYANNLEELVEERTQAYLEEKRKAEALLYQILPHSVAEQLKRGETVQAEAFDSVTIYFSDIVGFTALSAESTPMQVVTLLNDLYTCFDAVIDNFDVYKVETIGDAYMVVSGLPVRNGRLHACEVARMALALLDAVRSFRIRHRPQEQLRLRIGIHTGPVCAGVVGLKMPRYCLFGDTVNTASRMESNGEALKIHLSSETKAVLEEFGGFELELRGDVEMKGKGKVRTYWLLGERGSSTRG
Sequence of Parathyroid hormone/parathyroid hormone-related peptide receptor (Homo sapiens) (Q03431 whole entry, looked up): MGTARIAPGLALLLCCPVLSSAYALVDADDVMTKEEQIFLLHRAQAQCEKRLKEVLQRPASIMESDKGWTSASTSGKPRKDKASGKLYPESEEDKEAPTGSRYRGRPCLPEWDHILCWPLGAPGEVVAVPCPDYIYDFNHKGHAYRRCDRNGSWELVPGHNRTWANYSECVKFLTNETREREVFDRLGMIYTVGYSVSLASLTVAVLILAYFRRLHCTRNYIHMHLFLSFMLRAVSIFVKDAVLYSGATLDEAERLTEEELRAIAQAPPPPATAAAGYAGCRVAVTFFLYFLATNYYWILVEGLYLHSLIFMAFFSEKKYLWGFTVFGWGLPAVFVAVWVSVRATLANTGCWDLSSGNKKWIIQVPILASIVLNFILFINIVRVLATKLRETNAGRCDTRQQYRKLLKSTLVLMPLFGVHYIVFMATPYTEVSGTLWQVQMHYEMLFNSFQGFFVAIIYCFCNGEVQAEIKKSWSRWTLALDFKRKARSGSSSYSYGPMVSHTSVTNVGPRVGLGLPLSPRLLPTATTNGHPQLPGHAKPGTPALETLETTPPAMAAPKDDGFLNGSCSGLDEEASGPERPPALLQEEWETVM
Sequence of Atrial natriuretic peptide receptor 2 (Homo sapiens) (P20594 whole entry, looked up): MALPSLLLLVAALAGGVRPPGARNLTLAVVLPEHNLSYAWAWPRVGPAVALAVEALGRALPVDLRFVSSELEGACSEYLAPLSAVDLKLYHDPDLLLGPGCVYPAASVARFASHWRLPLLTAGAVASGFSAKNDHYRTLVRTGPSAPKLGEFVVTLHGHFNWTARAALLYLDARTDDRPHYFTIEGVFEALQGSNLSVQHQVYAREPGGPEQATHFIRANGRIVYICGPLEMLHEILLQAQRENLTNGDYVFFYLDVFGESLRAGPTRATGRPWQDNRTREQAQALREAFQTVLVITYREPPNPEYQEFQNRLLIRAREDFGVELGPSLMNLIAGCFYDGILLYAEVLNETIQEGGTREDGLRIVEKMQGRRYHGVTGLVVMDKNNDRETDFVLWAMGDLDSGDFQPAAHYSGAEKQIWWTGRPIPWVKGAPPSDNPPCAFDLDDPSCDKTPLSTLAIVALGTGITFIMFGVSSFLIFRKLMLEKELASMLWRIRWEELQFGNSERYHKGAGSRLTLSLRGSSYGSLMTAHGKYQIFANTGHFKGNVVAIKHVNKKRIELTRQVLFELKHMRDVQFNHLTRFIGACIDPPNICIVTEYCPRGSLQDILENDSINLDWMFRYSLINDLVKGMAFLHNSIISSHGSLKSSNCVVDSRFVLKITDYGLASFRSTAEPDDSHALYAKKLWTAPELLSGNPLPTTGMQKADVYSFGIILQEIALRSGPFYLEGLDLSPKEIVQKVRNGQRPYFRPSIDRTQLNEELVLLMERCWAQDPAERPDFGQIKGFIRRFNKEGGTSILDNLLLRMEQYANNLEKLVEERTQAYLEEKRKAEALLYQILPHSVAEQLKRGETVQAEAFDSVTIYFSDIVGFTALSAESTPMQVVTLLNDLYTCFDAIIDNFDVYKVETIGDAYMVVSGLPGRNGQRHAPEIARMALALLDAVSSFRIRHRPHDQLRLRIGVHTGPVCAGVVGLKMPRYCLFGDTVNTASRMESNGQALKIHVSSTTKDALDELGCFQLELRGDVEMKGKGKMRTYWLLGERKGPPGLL

| SMILES | Potency [1] | Potency [2] | Potency [3] | Potency [4] | Potency [5] | Potency [6] | Potency [7] | Potency [8] | Potency [9] | Potency [10] | Potency [11] | outcome [12] | outcome [13] | outcome [14] | outcome [15] | outcome [16] | outcome [17] | outcome [18] | Potency [19] |
| --- | --- | --- | --- | --- | --- | --- | --- | --- | --- | --- | --- | --- | --- | --- | --- | --- | --- | --- | --- |
| C=C[C@@H]1CN2CCC1C[C@@H]2C(O)c1ccnc2ccc(OC)cc12 (some centres undefined) | inactive | inactive | inactive | inactive | inactive | inactive | inactive | inactive | inactive | inactive | inactive |  |  |  |  |  |  |  |  |
| C=CCc1cccc(C=NNC(=O)CN2CCN(Cc3ccccc3)CC2)c1O | 10.5 µM (active) | 13.2 µM (active) |  | 18.7 µM (active) | 6.62 µM (active) |  | 11.8 µM (active) | 9.68 µM (active) | inactive | 5.9 µM (active) | 9.61 µM (active) | inactive | inactive | inactive | inactive | inactive | inactive | inactive | 5.9 µM (active) |
| Cc1ccc(C(=O)N(CCCN)[C@@H](c2oc3cc(Cl)ccc3c(=O)c2Cc2ccccc2)C(C)C)cc1 | 0.0833 µM (active) | 10.5 µM (active) | 0.0033 µM (active) | 0.001 µM (active) | 0.001 µM (active) | 0.001 µM (active) | 23.5 µM (active) | 0.001 µM (active) |  | 0.001 µM (active) |  |  |  |  |  |  |  |  |  |
| CN[C@@H]1[C@@H](O)[C@@H](O[C@@H]2[C@@H](O)[C@H](O[C@H]3O[C@H](CN)[C@@H](O)[C@H](O)[C@@H]3O)[C@@H](N)C[C@@H]2NC(=O)[C@@H](O)CN)OC[C@]1(C)O | inactive | inactive | inactive |  | inactive | inactive | inactive | inactive | inactive | inactive |  |  |  |  |  |  |  |  | inactive |
| CN(C)CCOc1ccc(C(=C(CCCl)c2ccccc2)c2ccccc2)cc1 | inactive | inactive | inactive | inactive |  | inactive | inactive | inactive | inactive |  |  |  |  |  |  |  |  |  |  |
| Cc1cnc(Nc2cccc(CN3CCOCC3)c2)nc1Nc1cccc(S(=O)(=O)NC(C)(C)C)c1 | inactive and 4.11 µM (active) | inactive | inactive | 14.8 µM (active) | 4.18 µM (active) |  |  |  | 14.8 µM (active) | 5.26 µM (active) |  |  |  |  |  |  |  |  | 4.18 µM (active) |
| Cc1nc2c([nH]1)CCN(C(=O)c1ccc(NC(=O)c3ccccc3-c3ccccc3)cc1)c1ccccc1-2 | inactive | inactive | inactive |  | inactive | inactive |  | inactive | inactive | inactive |  |  |  |  |  |  |  |  | inactive |
| CN(C)CCN(C)C(=O)c1ccc(NC(=O)Nc2ccc(-c3nc(N4CCOCC4)c4ccn(CC(F)(F)F)c4n3)cc2)cc1 | inactive | 3.32 µM (active) | 0.147 µM (active) |  | 0.105 µM (active) | 2.96 µM (active) |  | 0.0485 µM (active) | 4.69 µM (active) | 0.418 µM (active) | 7.64 µM (active) |  |  |  |  |  |  |  | 0.935 µM (active) |
| CC(C)C[C@@H](N)[C@H](O)C(=O)N[C@H](C(=O)N[C@H](C(=O)N[C@@H](CC(=O)O)C(=O)O)C(C)C)C(C)C | inactive | inactive | inactive |  | inactive | inactive |  | inactive | inactive | inactive | 24.1 µM (active) |  |  |  |  |  |  |  | inactive |
| CCN(CCO)CCCOc1ccc2c(Nc3cc(CC(=O)Nc4cccc(F)c4)[nH]n3)ncnc2c1 | inactive | inactive | 0.33 µM (active) | inactive | 0.166 µM (active) |  | 0.209 µM (active) |  | inactive | inactive |  |  |  |  |  |  |  |  |  |
| c1cc(OCCN2CCCCC2)cc(-c2n[nH]c3ccc(-c4ncn[nH]4)cc23)c1 | inactive | inactive | inactive |  | inactive | 9.35 µM (active) | 16.6 µM (active) | 19.3 µM (active) | inactive | inactive |  |  |  |  |  |  |  |  | inactive |
| CCCCN(CCCC)CC(O)c1cc(Cl)cc2c1-c1ccc(Cl)cc1C2=Cc1ccc(Cl)cc1 (centres undefined) | inactive | inactive | inactive | inactive |  | inactive |  | inactive | inactive | inactive | inactive |  |  |  |  |  |  |  | inactive |
| O=C(c1ccc(C(=O)N2CCC(N3CCCC3)CC2)c(Nc2ccccc2)c1)N1CCC(N2CCCC2)CC1 | inactive | inactive | inactive |  | inactive | inactive |  |  | inactive | inactive | inactive |  |  |  |  |  |  |  | inactive |
